A selection: hits, their analogues and other compounds. The true share with any hit is near 7.6%.
p53 reactivation = restores transcriptional activity of mutant p53 | Potency, µM (titrated, usually from 92.2 µM), hits mostly activators | H1299 p53-A138V BP100-luciferase reporter, luminescence, 24 h | AID 504706 | 320,000 compounds, 0.063% hits; further: nearly all actives have a fitted effect of over 45% in size
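p53-null H1299 cells stably carrying temperature-sensitive p53-A138V and a BP100-luciferase reporter were pinned with compounds (4-point, 1:5 series) and held 24 hrs at 37 deg C. Luminescence was read 10 min after detection reagent.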
Gal4-VP16 FLuc = Gal4-VP16 reporter inhibition counter-screen | Potency, µM (top dose mostly 53.6 µM), most hits filed as inhibitors | Drosophila S2 Gal4-VP16 UAS-luciferase, luminescence, 20 h | 310,000 compounds, 3.5% hits | AID 2546;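 further: Gal4-VP16 expression switched on by copper sulfate through the metallothionein promoter; nearly all actives have a fitted effect of over 50% in size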
ELG1 DNA repair = ELG1-dependent DNA repair inhibition. HEK293T ELG1-luciferase reporter, luminescence, 16 h; DNA damage induced by 5-fluorouridine. Potency, µM (titrated, usually from 46.1 µM), usual class: inhibitors. 330,000 compounds, 2.3% hits. AID 504467; further: nearly all actives have a fitted effect of over 55% in size
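Overnight (16 hr) co-exposure of 2,000 cells/well to 5-fluorouridine and compound at 37 °C preceded detection. Luciferase was quantified via ONE-Glo luminescence; loss of signal denotes inhibition.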
BRCA1 expr act = BRCA1 expression activation; MCF7-BRCA1-FFLuc reporter, luminescence, 48 h; response scale: scaled: vehicle 0%, 10 µM genistein 100%; Potency, µM (highest dose often 46.1 µM), actives largely listed as activators; 380,000 compounds, 1.1% hits; further: nearly all actives have a fitted effect of over 80% in size
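MCF7-BRCA1-FFLuc cells, 2000/well in phenol-red-free MEM, attached 2 h then treated 48 h at 37 C. Luciferase luminescence read 15 min after reagent; normalized to genistein maximum activation (10microM) and DMSO, concentration-response fitted.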
Giardia killer = Giardia lamblia killing | 340,000 compounds, 0.15% hits | activity change, % at 7.66 µM, hits read low | Giardia lamblia trophozoite viability; in the data active means activity change below about -80%; inconclusive means between about -30% and that limit;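 further: parasites exposed to compound for two days anaerobically before the ATP read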
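Giardia lamblia trophozoites (100 cells/well) were incubated with compounds for 48 h at 37 deg C under anaerobic conditions. Viability was read as ATP content by one-step luminescence after 15-30 min at room temperature.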
RORgamma inh = inhibitors of mouse ROR gamma transcriptional activity; Drosophila S2 Gal4-RORgamma UAS-luciferase reporter, 20 h; Potency, µM (highest dose often 53.6 µM), hits mostly inhibitors; 310,000 compounds, 5.4% hits; AID 2551; further: nearly all actives have a fitted effect of over 60% in size
Target sequence (P51450 whole entry, looked up, the tested form may be a part): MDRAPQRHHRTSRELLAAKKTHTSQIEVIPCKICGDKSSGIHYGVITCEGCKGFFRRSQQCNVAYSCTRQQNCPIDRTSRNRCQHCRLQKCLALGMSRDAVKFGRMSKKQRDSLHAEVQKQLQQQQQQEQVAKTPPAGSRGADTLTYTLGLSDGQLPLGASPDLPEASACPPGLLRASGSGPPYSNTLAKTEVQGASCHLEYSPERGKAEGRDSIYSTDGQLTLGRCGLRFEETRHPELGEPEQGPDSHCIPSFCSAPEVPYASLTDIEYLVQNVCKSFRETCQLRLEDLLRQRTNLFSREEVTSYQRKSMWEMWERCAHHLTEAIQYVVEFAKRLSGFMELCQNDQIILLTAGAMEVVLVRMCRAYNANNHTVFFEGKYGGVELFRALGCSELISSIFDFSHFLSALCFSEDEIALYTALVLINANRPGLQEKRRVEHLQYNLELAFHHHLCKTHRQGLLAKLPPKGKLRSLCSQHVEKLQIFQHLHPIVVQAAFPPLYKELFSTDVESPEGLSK
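ROR gamma transcriptional activity was tracked as Gal4-UAS luciferase output in stably transfected Drosophila Schneider cells, with compound added 1 hr before 700 uM copper sulfate induction and a 20 hr ambient-temperature incubation.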
A number is an active result; n = inactive; u = inconclusive; x = no result given. Unless noted, the call rests on the fitted dose curve; in most records, active means well fitted curve in the direction sought with a large enough effect; inconclusive means small, poorly fitted or top-dose-only effect, or another doubt; inactive means no such curve, though single readings can be large; an effect the other way counts as inactive or inconclusive.

SMILES | p53 reactivation | Gal4-VP16 FLuc | ELG1 DNA repair | BRCA1 expr act | Giardia killer | RORgamma inh
COc1ccccc1C(=O)NCCNc1nc2cc(C)cc(C)c2cc1C#N | n | n | 9.2µM | n | n | n
Cc1c(NC(=O)C2CCCCN2S(=O)(=O)c2ccc(Cl)cc2)c(=O)n(-c2ccccc2)n1C (stereo not drawn) | n | n | n | n | n | n
COc1ccc(NC(=O)CCNC(=O)Cn2ccc3ccccc3c2=O)cc1Cl | n | n | n | n | n | n
O=C(Cc1ccc([N+](=O)[O-])cc1)c1ccc(O)cc1O | n | n | u | 10µM | n | n
CCN(CC)c1ccc(C=N/C(C#N)=C(\N)C#N)cc1 | u | n | u | 2.51µM | n | n
C=CCC[C@@H](Cc1ccc(F)cc1)C(=O)OC[C@H](Cc1c[nH]c2ccccc12)NC(=O)[C@H](CC=C)CC(=O)NCCO | n | x | u | n | n | x
CCC(=O)NCCc1c[nH]c2ccccc12 | x | n | x | n | n | n
Cc1cccc(Cn2cccc2/C=C2/C(=N)N3C=CSC3=NC2=O)c1 | n | 7.9µM | n | n | n | 8.9µM
C=CCC[C@H](Cc1ccc(F)cc1)C(=O)OC[C@@H](Cc1c[nH]c2ccccc12)NC(=O)[C@H](CC=C)CC(=O)NCCO | n | x | u | n | n | x
Cc1cccc(C(=O)NCc2nnc(SCC(=O)N3CCN(c4ccccc4)CC3)n2C)c1 | x | x | x | n | n | x
Cc1ccc2cc(NC(=O)c3ccccc3C)ccc2n1 | u | n | u | 7.1µM | n | n
COc1ccc(C(=O)Nc2cc(C)on2)cc1[N+](=O)[O-] | n | n | n | n | n | n
CC(=O)C1=C(O)C(=O)N(CCCN2CCOCC2)C1c1ccccc1[N+](=O)[O-] (stereo not drawn) | n | n | n | n | n | n
CCCCNC(=S)NCc1ccc2c(c1)cc(C)n2C | n | u | n | n | n | 11µM
CCCn1c(C2CCCN2c2nc(C)cs2)nc2cc(Cl)c(Cl)cc21 (stereo not drawn) | x | u | u | n | n | u
O=C(COc1ccccc1)NNc1nc2c(F)cccc2s1 | n | n | n | n | n | 5µM
CCC(=O)Nc1ccc(NC(=S)NC(=O)/C=C/c2ccco2)cc1 | x | n | n | n | n | n
CCOC(=O)c1c(C)[nH]c(C(=O)CN2C(=O)NC(CC)(c3ccccc3)C2=O)c1C (stereo not drawn) | n | n | 16µM | n | n | n
Cc1ccccc1OCC(=O)NNC(=O)C1CCN(c2ncnc3sc(C)c(C)c23)CC1 | n | x | 20.6µM | n | n | x
Oc1ccc(/C=N/Nc2cc(N3CCCC3)nc(N3CCCC3)n2)cc1 | n | n | n | n | n | n
COc1ccc(-c2nnc(SCC(=O)N(C)C3CCS(=O)(=O)C3)n2C(C)C)cc1 (stereo not drawn) | n | x | n | n | n | x
CC(C)CC(=O)N1CC(C)N(C(=O)CC(C)C)CC1C (stereo not drawn) | n | n | n | x | x | n
CC(=O)c1ccc(OCCCC(=O)NNC(=O)c2ccccn2)cc1 | n | x | n | n | n | x
CCOc1ccc(NC(=O)c2ccc(N3CC4CC(C3)c3cccc(=O)n3C4)c(NC(=O)CCN3CCOCC3)c2)cc1 (stereo not drawn) | n | n | 7.3µM | n | n | n
Cc1ccc(C)c(NC(=S)N(CCc2ccncc2)C(C)C)c1 | n | n | n | n | n | 11µM
SMILES | p53 reactivation | Gal4-VP16 FLuc | ELG1 DNA repair | BRCA1 expr act | Giardia killer | RORgamma inh
CCn1c(=S)[nH]c2sc3c(c2c1=O)CCCC3 | n | 0.63µM | n | n | n | 0.45µM
COc1ccc(C(=O)NCCc2c[nH]c3ccccc23)cc1 | n | n | u | 5.62µM | n | n
O=C(N/N=C/c1coc2ccccc2c1=O)c1ccc(Cl)cc1 | n | n | n | n | n | n
COc1ccccc1NC(=O)C(=O)/C=C(\O)c1ccccc1 | n | u | u | 2.8µM | n | u
Cc1ccc(C(=O)COC(=O)c2ccc(O)cc2)cc1 | n | 11µM | u | u | n | u
CC1=C(C(=O)N2CCOCC2)CC(CC(=O)NCc2ccco2)C(=O)N1CCC1=CCCCC1 (stereo not drawn) | x | x | x | n | x | x
Cc1cc(C)n2nc(C(=O)N/N=C/c3cccc(Cl)c3)nc2n1 | n | n | n | n | n | n
COc1ccccc1C/C(N)=N/OC(=O)c1cccc([N+](=O)[O-])c1C | n | 12.6µM | 23.1µM | n | n | n

Source: PubChem (National Center for Advancing Translational Sciences (NCATS))
